IMPase cell inh = cell-permeable inhibitors of inositol monophosphatase (IMPase); CHO-M1 cells, IP1 accumulation, HTRF TR-FRET ratio; inhibition (IP1 accumulation), % at 46.1 µM; 120,000 tested, under 10 active; AID 901; active = well fitted curve in the direction sought with a large enough effect in the signal ratio, not every such curve was filed as active; inconclusive = small, poorly fitted or top-dose-only effect, or a change in a side signal; inactive = no such curve, though single readings can be large or run the other way; the % refers to the signal ratio;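 note: cells stimulated with carbachol in lithium chloride buffer; higher means more IMPase inhibition seen as more IP1 and lower FRET ratio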
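Elevated IP1 in lysates lowers TR-FRET signal (665/620 ratio and 620 channel reported). Cells were CHO-M1, given carbachol (50 uM as added) plus 50mM LiCl, pH 7.4, 30 min, 37C; compounds titrated up to 46 uM; AC50 by Hill equation.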
ALOX12 inhib = blocks human 12-lipoxygenase activity | purified 12-hLO, xylenol orange hydroperoxide absorbance | AID 1452 | P18054 | Potency, µM (titrated, usually from 57.1 µM), hits mostly inhibitors | hit rate 0.12% among 150,000; note: nearly all actives have a fitted effect of over 55% in size
Target sequence (P18054 whole entry, looked up): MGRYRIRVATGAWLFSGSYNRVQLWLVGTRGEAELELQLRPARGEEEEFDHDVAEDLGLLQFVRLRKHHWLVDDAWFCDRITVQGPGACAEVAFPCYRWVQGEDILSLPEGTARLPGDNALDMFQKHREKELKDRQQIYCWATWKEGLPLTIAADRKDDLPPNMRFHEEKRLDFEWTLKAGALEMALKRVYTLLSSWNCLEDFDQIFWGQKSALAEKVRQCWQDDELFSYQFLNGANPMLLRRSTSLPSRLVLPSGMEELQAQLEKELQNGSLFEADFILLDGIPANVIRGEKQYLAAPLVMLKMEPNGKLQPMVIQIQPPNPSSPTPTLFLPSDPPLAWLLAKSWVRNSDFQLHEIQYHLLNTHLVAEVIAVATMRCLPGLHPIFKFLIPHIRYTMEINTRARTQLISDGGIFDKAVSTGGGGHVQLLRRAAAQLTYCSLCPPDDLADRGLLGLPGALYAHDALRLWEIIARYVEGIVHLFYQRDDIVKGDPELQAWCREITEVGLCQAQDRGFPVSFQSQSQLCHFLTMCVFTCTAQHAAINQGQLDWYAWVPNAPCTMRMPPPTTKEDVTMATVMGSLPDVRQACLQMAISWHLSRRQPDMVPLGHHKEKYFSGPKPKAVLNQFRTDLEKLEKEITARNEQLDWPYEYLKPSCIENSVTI
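Purified human 12hLO (150 nM), preincubated 15 min with compound, then 40 uM arachidonic acid for 30 min, room temperature, Hepes pH 7.0 with 0.01% Triton X-100. Hydroperoxide detected by ferrous iron/xylenol orange; 573/405 nm absorbance ratio gives reaction progress.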
15-hLO-2 inh = blocks human 15-lipoxygenase 2 activity; purified 15hLO-2, xylenol orange hydroperoxide absorbance; hit rate 0.56% among 110,000; AID 881; Potency, µM (titrated, usually from 57.1 µM), actives largely listed as inhibitors; note: nearly all actives have a fitted effect of over 60% in size
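Read-out: hydroperoxide product oxidises ferrous iron, measured as xylenol orange complex via the 573-to-405 nm absorbance ratio after 30 min. Reaction: 50 nM enzyme, 15 min compound preincubation, 45 uM arachidonic acid, 90 min RT, Hepes pH 7.5 with Triton X-100.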
Hits are given with their value; n = inactive; u = inconclusive; x = no result given. The sample as a whole holds a higher share of hits than the screen did. Unless noted, calls come from the whole dose curve; as a rule, active = well fitted curve in the direction sought with a large enough effect; inconclusive = small, poorly fitted or top-dose-only effect, or another doubt; inactive = no such curve, though single readings can be large; an effect the other way counts as inactive or inconclusive.

SMILES | IMPase cell inh | ALOX12 inhib | 15-hLO-2 inh
CN1CSC2=C(C#N)C(c3cccc(OCc4ccccc4)c3)CC(=O)N2C1 (configuration not stated) | n | n | u
CC(C)n1c(=S)[nH]c2c1c(=O)[nH]c(=O)n2C | n | u | 12.6µM
Cc1cc(C)c2c(-n3cccc3)c(C(=O)NNS(=O)(=O)c3ccc(Br)cc3)sc2n1 | n | u | n
CC12CCC(C(=O)NC(c3ccccc3)c3ccccc3)(OC1=O)C2(C)C (configuration not stated) | n | n | n
CCc1ccc(CNc2ccc(N3CCN(C(C)=O)CC3)cc2)cc1 | n | u | 12.6µM
CC(=O)c1c(N2CCCCC2)nc(=S)n(-c2ccccc2)c1C | n | n | n
CC(=O)N1CCN(c2ccc(NCc3ccc(C)cc3)cc2)CC1 | n | 17.8µM | 10µM
C#CC[N+](C)(C)CCCCCCCCCCCC | x | n | x
CCOC(=O)c1c(-c2ccccc2)csc1NC(=O)C1CCCO1 (configuration not stated) | u | n | n
CCc1ccc(N2CSC3=C(C#N)C(c4cccs4)CC(=O)N3C2)cc1 (configuration not stated) | n | u | 20µM
Cc1ccc(N2CSC3=C(C#N)C(c4cccs4)CC(=O)N3C2)cc1 (configuration not stated) | n | n | 12.6µM
COc1ccc(N2CSC3=C(C#N)C(c4cc(OC)c(OC)cc4OC)CC(=O)N3C2)c(OC)c1 (configuration not stated) | n | n | u
CN(C(=O)Nc1ccc(S(=O)(=O)N(C)C)cc1)C1CCCCC1 | n | n | n
CCOc1cccc(CNCCO)c1OCc1ccc(Cl)cc1Cl | n | n | x
COc1ccc(N2CSC3=C(C#N)C(c4cc(OC)ccc4OC)CC(=O)N3C2)c(OC)c1 (configuration not stated) | n | u | 10µM
CCOc1ccccc1N1CSC2=C(C#N)C(c3c(OC)ccc4ccccc34)CC(=O)N2C1 (configuration not stated) | n | u | 10µM
COc1ccc(NC(=S)NCCc2c[nH]c3ccc(OC)cc23)c(OC)c1 | n | n | u
CCn1cc[n+](C)c1P(c1ccccc1)c1ccccc1 | n | n | x
Fc1ccc(NC(=S)NCCc2ccccc2)c(F)c1F | n | 15.8µM | u
COC(=O)Nc1sc(C(=O)N(C)C)c(C)c1C(=O)OC | n | n | n
Cc1ccc2c(c1)C(c1ccc(F)cc1)N(C(=O)c1cc3ccccc3oc1=O)CC(=O)N2 (configuration not stated) | x | n | x
Cc1cc(NS(=O)(=O)c2ccc(Nc3nc(-c4sc(NC(=O)c5ccccc5)nc4C)cs3)cc2)no1 | n | n | n
CCOc1ccccc1NC(=S)NC(=O)CCCOc1ccc(Cl)cc1Cl | n | u | 15.8µM
Fc1ccccc1NC(=S)NCCc1ccccc1 | n | n | n
N#CC1=C2SCN(Cc3ccco3)CN2C(=O)CC1c1cccc2ccccc12 (configuration not stated) | n | u | u
SMILES | IMPase cell inh | ALOX12 inhib | 15-hLO-2 inh
CCCC(=O)NC(c1cccs1)c1cc([N+](=O)[O-])c2cccnc2c1O (configuration not stated) | n | u | x
Cc1ccc(C(=O)NCc2ccc(N3CCN(C(=O)OC(C)(C)C)CC3)cc2)cc1 | n | n | n
O=S1(=O)CC/C(=N\O)c2ccccc21 | x | n | x
N#CC1=C2SCN(c3ccc(F)cc3)CN2C(=O)CC1c1cccc(F)c1 (configuration not stated) | n | u | u
CC1(COc2ccc(C[C@H]3SC(=O)NC3=O)cc2)CCCCC1 | n | n | n
CCc1ccc(C2CC(=O)N3CN(c4ccccc4)CSC3=C2C#N)cc1 (configuration not stated) | n | u | 7.94µM
COc1ccc(C2CC(=O)N3CN(c4ccc(C)c(Cl)c4)CSC3=C2C#N)cc1OC (configuration not stated) | n | u | 25.1µM
CCn1c(NC(=O)c2cccc(Cn3cc(Cl)cn3)c2)nc2ccccc21 | n | n | x
CC(NCCC(c1ccccc1)c1ccccc1)c1ccccc1 (configuration not stated) | x | u | n
S=C(NCc1ccc(Cl)cc1)Nc1ccc(Cl)cc1Cl | n | n | x
O=c1[nH]c2sc3c(c2c(=O)n1Cc1ccccc1)CCC3 | n | n | n
CCOC(=O)c1ccc(N2CSC3=C(C#N)C(c4cccs4)CC(=O)N3C2)cc1 (configuration not stated) | n | n | n
COc1ccc(N2CSC3=C(C#N)C(c4ccc(OC)c(OC)c4)CC(=O)N3C2)c(OC)c1 (configuration not stated) | n | n | u
COc1ccc(N2CSC3=C(C#N)C(c4cccs4)CC(=O)N3C2)cc1 (configuration not stated) | n | u | 20µM
Cc1nn(Cc2ccc(Cl)c(Cl)c2)c(C)c1NC(=O)c1cc(-c2ccc3c(c2)OCO3)on1 | n | n | n
Cc1cccc(N(CC(N)=O)S(C)(=O)=O)c1C | n | n | n
CC(=O)Nc1ccc(N2CCN(C(C)=O)CC2)cc1 | n | n | n
N#CCc1nc2n(n1)Cc1ccccc1-2 | n | n | n
COc1cc(C)c(Br)cc1S(=O)(=O)NCc1ccccc1 | n | n | n
COc1ccc(NC(=S)NCCc2ccc(Cl)cc2)c(OC)c1 | u | u | 25.1µM
CC1(C)CC(CC(=O)NC(=S)Nc2ccc([N+](=O)[O-])cc2)C(=O)O1 (configuration not stated) | n | n | n
Cn1nnnc1SCCNCc1cccc2ccccc12 | n | n | n
C=CC(C)n1c(Br)nc2c1c(=O)[nH]c(=O)n2C (configuration not stated) | n | n | n
COc1cc(OC)c(C2CC(=O)N3CN(c4ccc(C)cc4)CSC3=C2C#N)cc1OC (configuration not stated) | n | u | u
S=C(NCCc1ccc(Cl)cc1)Nc1ccc(Cl)cc1Cl | n | 11.2µM | x
CCOc1ccccc1OCC(=O)Nc1ccc(Cl)cc1Cl | n | n | n
CCOC(=O)c1c(-c2ccc(-c3ccccc3)cc2)csc1NC(=O)C1C2CCC(O2)C1C(=O)O (configuration not stated) | n | n | 20µM
CC(C)C(=O)c1cn(CC(=O)NCc2ccco2)c2ccccc12 | n | n | x

Screening data: PubChem, National Center for Advancing Translational Sciences (NCATS)
